Records with an inconclusive call do not appear. Active and inactive are the calls of the source. Unless noted, calls come from the whole dose curve; as a rule, active = well fitted curve in the direction sought with a large enough effect in the repeat runs; inconclusive = weak or mixed curves; inactive = no such curve, though single readings can be large; an effect the other way counts as inactive or inconclusive.
Experiments:
[1] = qHTS assay to identify small molecule agonists of the sonic hedgehog signaling (Shh) pathway - cell viability counter screen (AID 1259366); settings: NIH/3T3 Gli1-Luc viability, CellTiter-Fluor, 24 h; series mostly up to 92.4 µM; note: nearly all actives have a fitted effect of over 50% in size
Summary of the method: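 CellTiter-Fluor fluorescence read-out, 1 hr at 37C, added after 23hr compound exposure. Cells: 3T3 Gli1-Luc, an NIH/3T3 clone with stably integrated Gli1-Luc reporter, plated 4hr before compound.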

[2] = qHTS assay to identify small molecule antagonists of the sonic hedgehog signaling (Shh) pathway - cell viability counter screen (AID 1259367); settings: NIH/3T3 Gli1-Luc viability, CellTiter-Fluor, 24 h; series mostly up to 92.4 µM; note: nearly all actives have a fitted effect of over 55% in size
Summary of the method: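 After a 4 hr settling period, 3T3 Gli1-Luc cells were treated with DMSO-dissolved chemicals and conditioned medium, kept 24 hr at 37C in 5% CO2, and assayed for viability by CellTiter-Fluor fluorescence following 1 hr reagent incubation.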

[3] = qHTS assay to identify small molecule agonists of the sonic hedgehog signaling (Shh) pathway (AID 1259368; calls by dose curve;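 note: NIH/3T3-derived 3T3Gli1-Luc cells carrying a stable Gli1-driven firefly luciferase reporter; nearly all actives have a fitted effect of over 15% in size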); settings: NIH/3T3 Gli1-Luc reporter, luciferase, 24 h; series mostly up to 92.4 µM
Summary of the method: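 Steps: seed 3T3 Gli1-Luc cells, incubate 4 hr at 37 C, pin-transfer compounds in DMSO alongside a positive control, incubate 24 hr, add luciferase detection reagent, wait 30 min at room temperature, read luminescence.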

[4] = qHTS assay to identify small molecule antagonists of the sonic hedgehog signaling (Shh) pathway (AID 1259369; calls by dose curve; note: nearly all actives have a fitted effect of over 45% in size); settings: NIH/3T3 Gli1-Luc reporter, Shh antagonist, luminescence 24 h; series mostly up to 92.4 µM
Summary of the method: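 Inhibition of Shh signalling is measured as reduced Gli1-response-element firefly luciferase output in an NIH/3T3-derived stable reporter clone stimulated with conditioned medium for 24hr.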

[5] = qHTS assay to identify small molecule agonists of the estrogen receptor beta (ER-beta) signaling pathway - cell viability counter screen (AID 1259380); settings: ER-beta-bla HEK293T viability, CellTiter-Glo luminescence, 16 h; series mostly up to 92.4 µM; note: nearly all actives have a fitted effect of over 30% in size
Summary of the method: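 Same-well viability counter screen. Cells: ER-beta-UAS-bla HEK293T, plated 6 hr before compound, in 2% charcoal-stripped FBS. Compound exposure 16 hr, 37C; viability by CellTiter-Glo luminescence after 30 min at room temperature.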

[6] = qHTS assay to identify small molecule antagonists of the estrogen receptor beta (ER-beta) signaling pathway - cell viability counter screen (AID 1259382); settings: ER-beta-UAS-bla HEK293T viability, CellTiter-Glo luminescence, 16 h; series mostly up to 92.4 µM; note: nearly all actives have a fitted effect of over 55% in size
Summary of the method: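 Following a 6 hr plating period, HEK293T cells carrying a UAS-driven beta-lactamase reporter under ER-beta control received compounds and 1nM E2 (final). After 16 hr at 37C and 2 hr substrate loading, CellTiter-Glo luminescence indicated viability.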

[7] = qHTS assay to identify small molecule agonists of the androgen receptor (AR) signaling pathway in the presence of an antagonist - cell viability counter screen (AID 1259379); settings: MDA-kb2 viability, CellTiter-Fluor, 16 h; series mostly up to 92.4 µM;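 note: MDA-kb2 human breast cancer cells carrying an MMTV luciferase reporter; nearly all actives have a fitted effect of over 25% in size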
Summary of the method: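 Fluorescence from CellTiter-Fluor, added after 15 hr and read 1 hr later, gave cell viability. Cells were MDA-kb2 exposed to compounds (15 concentrations) in the presence of 3.0uM nilutamide at 37C, 0% CO2.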

[8] = biological target: Estrogen receptor beta (Homo sapiens) (UniProt Q92731); assay: qHTS assay to identify small molecule agonists of the estrogen receptor beta (ER-beta) signaling pathway (AID 1259377; active = well fitted activation curve with a large enough effect in the signal ratio in the repeat runs, not every such curve was filed as active; the % refers to the signal ratio); settings: ER-beta-UAS-bla HEK293T, beta-lactamase FRET ratio, 16 h; series mostly up to 92.4 µM
Summary of the method: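 Beta-lactamase reporter readout: fluorescence of LiveBLAzer B/G FRET substrate after 2 h at room temperature, following 16 h compound treatment of ER-beta-UAS-bla HEK293T cells at 37C in 2% charcoal-stripped FBS medium.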

[9] = biological target: Estrogen receptor beta (Homo sapiens) (UniProt Q92731); assay: qHTS assay to identify small molecule antagonists of the estrogen receptor beta (ER-beta) signaling pathway (AID 1259378; active = well fitted inhibition curve with a large enough effect in the signal ratio in the repeat runs, not every such curve was filed as active; the % refers to the signal ratio); settings: ER-beta-UAS-bla HEK293T, beta-lactamase FRET ratio, 16 h; series mostly up to 92.4 µM
Summary of the method: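 ER-beta-UAS-bla HEK293T (GripTite) cells in 2% charcoal-stripped FBS medium were preincubated 6 hr at 37C, dosed with compound, then stimulated with 1 nM E2 (final) for 16 hr; beta-lactamase reporter read by B/G FRET fluorescence after 2 hr substrate loading.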

[10] = biological target: Androgen receptor (Homo sapiens) (UniProt P10275); assay: qHTS assay to identify small molecule agonists of the androgen receptor (AR) signaling pathway in the presence of an antagonist (AID 1259381; calls by dose curve; note: nearly all actives have a fitted effect of over 15% in size); settings: MDA-kb2 MMTV-luciferase, AR agonist + nilutamide, 16 h; series mostly up to 92.4 µM
Summary of the method: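 Cells are MDA-kb2 (human breast carcinoma, MMTV-luc, AR/GR responsive). Nilutamide is present at 3.0uM final throughout; compounds are added at 15 concentrations and incubated 16hr at 37C before ONE-Glo luminescence detection.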

Measured: Potency

Estrogen receptor beta (Homo sapiens), sequence (Q92731 whole entry, looked up): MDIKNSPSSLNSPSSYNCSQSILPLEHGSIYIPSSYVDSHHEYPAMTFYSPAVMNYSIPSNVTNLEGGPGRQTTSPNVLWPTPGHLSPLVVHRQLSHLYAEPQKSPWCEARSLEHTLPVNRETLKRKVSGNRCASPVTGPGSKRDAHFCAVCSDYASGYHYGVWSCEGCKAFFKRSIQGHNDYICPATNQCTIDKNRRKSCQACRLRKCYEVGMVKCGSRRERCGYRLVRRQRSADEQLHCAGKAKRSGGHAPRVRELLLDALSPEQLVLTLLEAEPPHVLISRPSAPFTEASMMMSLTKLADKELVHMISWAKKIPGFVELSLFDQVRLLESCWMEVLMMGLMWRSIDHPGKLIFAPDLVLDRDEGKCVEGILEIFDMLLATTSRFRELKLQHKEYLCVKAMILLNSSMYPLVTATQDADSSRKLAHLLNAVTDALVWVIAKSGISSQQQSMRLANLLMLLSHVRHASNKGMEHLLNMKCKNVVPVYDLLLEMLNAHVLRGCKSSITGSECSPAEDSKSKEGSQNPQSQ
Androgen receptor (Homo sapiens), sequence (P10275 whole entry, looked up): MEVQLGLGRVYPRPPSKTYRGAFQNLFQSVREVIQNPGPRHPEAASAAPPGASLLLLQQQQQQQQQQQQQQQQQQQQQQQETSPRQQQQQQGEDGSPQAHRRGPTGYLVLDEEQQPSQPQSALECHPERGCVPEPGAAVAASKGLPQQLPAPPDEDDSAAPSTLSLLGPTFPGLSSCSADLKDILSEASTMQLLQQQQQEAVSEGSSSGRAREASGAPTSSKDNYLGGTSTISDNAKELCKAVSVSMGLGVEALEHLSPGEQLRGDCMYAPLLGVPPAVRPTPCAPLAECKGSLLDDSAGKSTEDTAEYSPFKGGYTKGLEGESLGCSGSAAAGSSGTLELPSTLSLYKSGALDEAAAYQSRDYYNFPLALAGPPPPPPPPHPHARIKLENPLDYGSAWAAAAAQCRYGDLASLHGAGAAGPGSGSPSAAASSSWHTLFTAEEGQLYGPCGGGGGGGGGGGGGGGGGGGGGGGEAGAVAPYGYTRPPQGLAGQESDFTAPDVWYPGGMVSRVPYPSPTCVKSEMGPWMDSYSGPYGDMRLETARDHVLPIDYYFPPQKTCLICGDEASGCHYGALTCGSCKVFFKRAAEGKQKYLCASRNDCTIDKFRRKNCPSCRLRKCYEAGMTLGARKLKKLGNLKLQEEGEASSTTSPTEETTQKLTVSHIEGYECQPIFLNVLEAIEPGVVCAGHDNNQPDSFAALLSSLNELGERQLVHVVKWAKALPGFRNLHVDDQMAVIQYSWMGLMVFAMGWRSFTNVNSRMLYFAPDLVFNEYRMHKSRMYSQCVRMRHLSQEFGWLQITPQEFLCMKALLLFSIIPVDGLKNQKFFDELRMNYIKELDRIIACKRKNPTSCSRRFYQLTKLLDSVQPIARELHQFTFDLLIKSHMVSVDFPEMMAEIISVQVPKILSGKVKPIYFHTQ

COC(=O)C(c1ccccc1Cl)N1CCc2sccc2C1 (stereo unspecified)
inactive: [1] | [2] | [3] | [4] | [5] | [6]

C[Si](C)(C)O[Si](O)(O)O
inactive: [1] | [2] | [3] | [4] | [7] | [5] | [6]

Cc1cc(O)c(Cl)cc1C
inactive: [1] | [2] | [3] | [8] | [9] | [7] | [5] | [6]

CCOC(=O)c1ccc(N(C)C)cc1
inactive: [1] | [2] | [3] | [9] | [7] | [5] | [6]

CCCC(=O)CC
inactive: [1] | [2] | [3] | [8] | [9] | [7] | [5] | [6]

OCCC(F)(F)C(F)(F)C(F)(F)C(F)(F)C(F)(F)C(F)(F)F
inactive: [1] | [2] | [3] | [8] | [9] | [7] | [5] | [6]

CC(CN1CC(=O)NC(=O)C1)N1CC(=O)NC(=O)C1 (stereo unspecified)
inactive: [1] | [2] | [3] | [8] | [9] | [7] | [5] | [10] | [6]

O=C(O)Cc1c(Cl)ccc(Cl)c1Cl
inactive: [1] | [2] | [3] | [8] | [9] | [7] | [5] | [6]

From PubChem BioAssay (Tox21)
